# Measured values published in PubChem BioAssay.
# Activity calls are given as the source filed them.
# Key:
# [1] = optical density shifts of acrAB sulA E. coli – strain DRC41, OD650, 48 h, E. coli filamentation inducer project, primary screen (AID 1152); conditions: higher = more signal, called active from +8 up or from −8 down;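 note: E. coli MC1000 strain DRC41 lacking acrAB efflux pump and sulA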
# [2] = probe aLefty1 binding on compound microarray – biochemical, small-molecule microarray, 635/667 nm fluorescence, primary screen (AID 1153); conditions: higher = more signal;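 note: score merges spot fluorescence with signal-to-noise ratio from the scanned slide images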
# [3] = plasmodial surface anion channel blockers, osmotic lysis – cell-based, P. falciparum Indochina, OD700, 1 h, primary screen (AID 1154); conditions: P. falciparum Indochina infected RBC osmotic lysis, higher = more signal, called active from +8 up or from −8 down
# [4] = plasmodial surface anion channel blockers, osmotic lysis – cell-based, P. falciparum Indochina, OD700, 2 h, primary screen (AID 1155);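 note: lysis reports solute entry through the parasite surface anion channel PSAC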; conditions: P. falciparum Indochina infected erythrocytes, higher = more signal, called active from +8 up or from −8 down
# [5] = changes in parasitized red cell lysis, either direction – P. falciparum Indochina, OD700, 3 h, PSAC antagonist project, primary screen (AID 1156); conditions: P. falciparum-infected erythrocytes, osmotic lysis, higher = more signal, called active from +8 up or from −8 down
# [6] = plasmodial surface anion channel blockers, osmotic lysis – cell-based, P. falciparum Indochina, OD700, 18 h, primary screen (AID 1157); conditions: P. falciparum Indochina infected erythrocytes, osmotic lysis OD700, 18 h; higher = more signal, called active from +8 up or from −8 down
# [7] = S6 kinase pathway phospho-S6 level changes – cell-based, A549, cytoblot, luminescence, serum-stimulated, primary screen (AID 1158); conditions: 5 h, higher = more signal;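 note: serum-stimulated A549 lung adenocarcinoma cells; signal is phosphorylated S6 detected by cytoblot immunostaining with HRP secondary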
# [8] = molecular target: NADPH oxidase 2 (Homo sapiens) (UniProt P04839); experiment: compounds shifting NOX2 Amplex Red fluorescence – cell-based, HEK293-NOX2, PMA-stimulated, NOX inhibitor project, primary screen (AID 1159); conditions: 45 min, higher = more signal, called active from +8 up or from −8 down; note: test concentration not given here
# Chain of NADPH oxidase 2 (Homo sapiens) (P04839 whole entry, looked up): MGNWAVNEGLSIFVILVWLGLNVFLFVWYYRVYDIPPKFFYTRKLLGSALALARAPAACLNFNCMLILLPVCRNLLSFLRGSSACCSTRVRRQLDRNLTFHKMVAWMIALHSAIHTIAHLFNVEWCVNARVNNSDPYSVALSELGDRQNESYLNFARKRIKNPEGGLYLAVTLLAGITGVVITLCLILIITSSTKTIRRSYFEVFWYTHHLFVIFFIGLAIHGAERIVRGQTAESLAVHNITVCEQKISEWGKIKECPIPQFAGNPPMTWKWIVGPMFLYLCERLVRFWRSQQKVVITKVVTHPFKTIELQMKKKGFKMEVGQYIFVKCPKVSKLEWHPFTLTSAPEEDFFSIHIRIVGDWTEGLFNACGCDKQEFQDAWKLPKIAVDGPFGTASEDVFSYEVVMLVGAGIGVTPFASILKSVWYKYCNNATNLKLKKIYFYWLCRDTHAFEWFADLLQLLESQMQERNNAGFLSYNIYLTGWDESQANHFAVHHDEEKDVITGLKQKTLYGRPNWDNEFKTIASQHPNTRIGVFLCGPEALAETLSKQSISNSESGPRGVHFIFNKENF
# [9] = molecular target: NADPH oxidase 4 (Homo sapiens) (UniProt Q9NPH5); experiment: compounds shifting NOX4 Amplex Red fluorescence – cell-based, HEK293-NOX4, tetracycline-induced, NOX inhibitor project, primary screen (AID 1160); conditions: HEK293-NOX4, Amplex Red H2O2 fluorescence, 45 min; higher = more signal, called active from +8 up or from −8 down
# Chain of NADPH oxidase 4 (Homo sapiens) (Q9NPH5 whole entry, looked up): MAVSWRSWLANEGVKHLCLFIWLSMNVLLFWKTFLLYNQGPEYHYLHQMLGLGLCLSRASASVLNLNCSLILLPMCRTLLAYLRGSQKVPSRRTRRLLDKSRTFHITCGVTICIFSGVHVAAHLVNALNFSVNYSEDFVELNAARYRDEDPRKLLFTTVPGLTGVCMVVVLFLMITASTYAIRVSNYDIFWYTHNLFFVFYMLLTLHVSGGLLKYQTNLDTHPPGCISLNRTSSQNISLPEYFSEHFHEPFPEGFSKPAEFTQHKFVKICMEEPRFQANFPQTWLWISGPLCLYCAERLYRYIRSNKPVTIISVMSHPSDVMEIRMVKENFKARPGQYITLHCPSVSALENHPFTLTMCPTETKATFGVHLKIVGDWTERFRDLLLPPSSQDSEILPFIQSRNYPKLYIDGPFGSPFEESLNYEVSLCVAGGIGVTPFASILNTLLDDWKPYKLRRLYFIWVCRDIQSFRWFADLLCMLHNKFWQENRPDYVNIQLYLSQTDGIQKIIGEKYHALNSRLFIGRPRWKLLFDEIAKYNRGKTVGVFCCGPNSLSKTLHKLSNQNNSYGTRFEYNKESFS
# [10] = molecular target: NADPH oxidase 5 (Homo sapiens) (UniProt Q96PH1); experiment: compounds shifting NOX5 Amplex Red fluorescence – cell-based, HEK293-NOX5, NOX inhibitor project, primary screen (AID 1161); conditions: HEK293-NOX5, ionomycin, 45 min, higher = more signal
# Chain of NADPH oxidase 5 (Homo sapiens) (Q96PH1 whole entry, looked up): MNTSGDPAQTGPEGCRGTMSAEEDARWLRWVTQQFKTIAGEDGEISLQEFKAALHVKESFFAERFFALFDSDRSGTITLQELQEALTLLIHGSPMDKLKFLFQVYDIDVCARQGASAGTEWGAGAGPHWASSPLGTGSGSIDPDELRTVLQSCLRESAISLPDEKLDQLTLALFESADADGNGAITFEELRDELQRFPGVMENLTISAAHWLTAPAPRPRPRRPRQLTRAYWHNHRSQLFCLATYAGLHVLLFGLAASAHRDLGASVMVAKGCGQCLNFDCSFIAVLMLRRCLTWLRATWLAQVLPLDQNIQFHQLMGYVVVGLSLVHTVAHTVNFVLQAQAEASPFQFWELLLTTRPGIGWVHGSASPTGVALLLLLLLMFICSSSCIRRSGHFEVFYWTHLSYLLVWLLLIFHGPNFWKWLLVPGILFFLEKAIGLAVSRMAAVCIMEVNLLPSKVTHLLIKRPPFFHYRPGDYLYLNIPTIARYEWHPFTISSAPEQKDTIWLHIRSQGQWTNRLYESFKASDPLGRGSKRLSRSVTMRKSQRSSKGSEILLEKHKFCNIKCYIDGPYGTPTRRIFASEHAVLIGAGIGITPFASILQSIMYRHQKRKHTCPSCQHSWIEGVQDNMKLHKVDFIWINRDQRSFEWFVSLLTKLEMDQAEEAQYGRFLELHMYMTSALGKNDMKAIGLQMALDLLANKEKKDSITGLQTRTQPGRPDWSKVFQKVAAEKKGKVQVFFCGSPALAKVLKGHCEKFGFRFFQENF
# [11] = compound effects on lung adenocarcinoma cell viability – A549, calcein-AM fluorescence, 48 h, basal, profiling panel (AID 1162); conditions: higher = more signal; note: test concentration not given here
# [12] = compound effects on differentiated 3T3-L1 adipocyte viability – cell-based, 3T3-L1 adipocytes, calcein-AM fluorescence, 48 h, basal, profiling panel (AID 1163); conditions: 3T3-L1 adipocytes viability, higher = more signal; note: test concentration not given here
# [13] = compound effects on hepatocellular carcinoma cell viability – HepG2, calcein-AM fluorescence, 48 h, basal, profiling panel (AID 1164); conditions: higher = more signal; note: test concentration not given here
# [14] = compound effects on multiple myeloma cell viability – MM1S, calcein-AM fluorescence, 48 h, basal, profiling panel (AID 1165); conditions: higher = more signal; note: test concentration not given here
# [15] = calcein-AM signal in unstimulated myeloma cells – cell-based, calcein-AM fluorescence, 48 h, PK04 Diversity Set, profiling panel (AID 1166); conditions: RPMI8226 myeloma viability, higher = more signal;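 note: cells grown under basal conditions without added stimulus; test concentration not given here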
# [16] = JC-1 mitochondrial signal, unstimulated HepG2 cells – cell-based, JC-1 fluorescence, 24 h, 100 nL compound, profiling panel (AID 1167); conditions: HepG2 mitochondrial potential, higher = more signal; note: test concentration not given here
# [17] = JC-1 mitochondrial signal, unstimulated adipocytes – cell-based, JC-1 fluorescence, 3T3-L1 adipocytes, 24 h, 100 nL compound, profiling panel (AID 1168); conditions: JC-1 mitochondrial fluorescence, higher = more signal, called active from +8 up or from −8 down; note: test concentration not given here
# [18] = JC-1 mitochondrial signal, unstimulated myeloma cells – cell-based, JC-1 fluorescence, RPMI8226, 24 h, 100 nL compound, profiling panel (AID 1169); conditions: JC-1 mitochondrial potential fluorescence, higher = more signal; note: test concentration not given here
# [19] = JC-1 mitochondrial signal, unstimulated MM1S myeloma – cell-based, JC-1 fluorescence, 24 h, 100 nL compound, profiling panel (AID 1170); conditions: MM1S mitochondrial potential, higher = more signal; note: test concentration not given here
# [20] = resazurin metabolic signal in A549 cells – cell-based, resazurin fluorescence, 24 h, PK04 Diversity Set, profiling panel (AID 1171); conditions: A549 viability, higher = more signal, called active from +8 up or from −8 down; note: test concentration not given here
SMILES,z-score [1],composite z-score [2],z-score [3],z-score [4],z-score [5],z-score [6],z-score [7],z-score [8],z-score [9],z-score [10],z-score [11],z-score [12],z-score [13],z-score [14],z-score [15],z-score [16],z-score [17],z-score [18],z-score [19],z-score [20]
CCN1C(=O)[C@H]2[C@H]3[C@H](O)[C@H](O)CC(=NOC[C@@H](O)[C@H]4O[C@@H]5OC(C)(C)O[C@@H]5[C@H]4O)[C@@H]3CC[C@H]2C1=O,-0.352 (inactive),0.0445,0.158 (inactive),0.196 (inactive),0.151 (inactive),0.318 (inactive),-0.102,-0.842 (inactive),0.162 (inactive),0.953,0.725,-0.532,0.282,0.388,0.12,0.0654,0.141 (inactive),0.71,-0.481,-0.794 (inactive)
CO[C@H]1COC(=O)CCC[C@H](C)[C@H](OC)COC(=O)CC=C[C@@H]1C,0.928 (inactive),-0.0626,-0.972 (inactive),-1.26 (inactive),0.232 (inactive),-1.45 (inactive),1.18,-0.0777 (inactive),0.862 (inactive),0.381,1.11,-0.14,0.481,-0.469,-0.351,-0.101,-1.7 (inactive),0.226,-0.982,0.285 (inactive)
O=C1C=C[C@@H](O)[C@@H]2[C@@H]3C(=O)N(Cc4ccccc4)C(=O)[C@@H]3CC[C@@H]12,0.763 (inactive),-0.0145,0.09 (inactive),0.201 (inactive),0.853 (inactive),-0.0165 (inactive),0.09,0.808 (inactive),0.553 (inactive),0.455,0.698,0.594,1.33,-0.134,-0.73,1.42,-0.125 (inactive),-0.057,-0.05,-0.754 (inactive)
CCOC(=O)[C@H](CC(C)C)NC(=O)CCC1CC(OC(=O)NCc2ccc3c(c2)OCO3)CC2(CCCC(COC(=O)NCCc3ccccc3OC)O2)O1 (stereo not given in full),-1.08 (inactive),0.0437,-1.67 (inactive),-0.213 (inactive),-1.01 (inactive),-0.143 (inactive),-0.116,0.0807 (inactive),0.886 (inactive),1.24,-0.47,-0.837,0.0138,-1.32,-0.312,-0.828,-0.104 (inactive),-0.282,-0.501,1.06 (inactive)
C[C@H]1CC[C@@H](C(=O)O)N[C@@H]1c1cccc(N2CCCC2=O)c1,1.04 (inactive),-0.103,0.162 (inactive),0.677 (inactive),0.121 (inactive),0.125 (inactive),0.42,-0.207 (inactive),0.00437 (inactive),0.682,0.594,-0.115,0.652,0.149,-1.12,1.66,0.574 (inactive),0.468,-0.436,0.0065 (inactive)
COC(=O)CC=C[C@@H](C)[C@@H](C=NOC(C)CN1CCCc2nc(C)c(C)cc21)NS(=O)(=O)c1ccc(C)cc1 (stereo not given in full),0.364 (inactive),0.119,2.52 (inactive),0.584 (inactive),0.201 (inactive),0.49 (inactive),-0.929,-0.134 (inactive),0.283 (inactive),-0.736,0.969,-0.176,0.0666,-1.08,-0.427,-0.486,-0.774 (inactive),0.462,-0.534,-0.726 (inactive)
CC(C)CON=C1C[C@@H](O)[C@@H](O)[C@@H]2[C@@H]3C(=O)N(c4ccc(F)cc4F)C(=O)[C@@H]3CC[C@@H]12,-0.177 (inactive),-0.0984,1.3 (inactive),-0.913 (inactive),-0.116 (inactive),-2.29 (inactive),-0.164,-1.11 (inactive),-1.87 (inactive),-3.22,-0.793,0.44,-0.464,-0.102,-0.587,1.31,-0.4 (inactive),-0.648,-0.425,0.491 (inactive)
CO[C@@H](C(C)C)[C@@H](C)C1OC(=O)CC1O (stereo not given in full),0.486 (inactive),-0.278,-0.315 (inactive),0.0974 (inactive),-0.566 (inactive),-0.121 (inactive),-0.289,1.29 (inactive),0.129 (inactive),0.368,-0.729,-0.121,-0.349,0.534,-0.908,-0.518,-0.419 (inactive),-0.147,-0.0891,-0.196 (inactive)
O=C1CCCC=C1C(O)COCc1ccccc1 (stereo not given),-0.245 (inactive),-0.194,0.782 (inactive),0.36 (inactive),-0.0291 (inactive),-0.0223 (inactive),-0.338,0.237 (inactive),0.733 (inactive),0.63,0.384,-1.41,-1.13,-0.265,0.729,-0.143,-0.649 (inactive),0.728,-0.0651,0.0235 (inactive)
